Measured values published in PubChem BioAssay AID431 (Sanford-Burnham Center for Chemical Genomics, 2006).
In all, about 63,000 compounds went through this assay and about 1,100 (1.7%) were called active. The full list was thinned out, with actives kept by preference. Results with a measured potency or affinity are listed apart. Values without a mark were called inactive.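 How the source made its calls: active means compounds whose percent cytotoxicity in the single-dose primary screen, scaled between solvent and toxic-drug controls, exceeds 50; inactive means the rest.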

Assay: cytotoxicity in KRAS-transformed pancreatic duct cells, primary screen, cell-based, fluorescence, HTS (AID 431);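 further: 0% = DMSO solvent wells and 100% = doxorubicin-treated wells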
Details: HPDE-C7K KRASV12 cells, Alamar Blue viability, 48 h; at 10 µM; active compounds read high

For `Cc1ccc(C)c(N2CCN(C(=O)c3ccc(CS(=O)(=O)c4ccccc4C)o3)CC2)c1`, which cytotoxicity is on record?
The cytotoxicity was 52.8% (active).

Which cytotoxicity does the source give for `COc1ccc(N=C2SC(CC(=O)Nc3ccc(OC)cc3OC)C(=O)N2C)cc1` (stereo not drawn) here?
Its cytotoxicity is -10.8%.

Which cytotoxicity does the source give for `CCn1c(SCC(=O)Nc2nc(-c3ccc(C)cc3)cs2)nnc1-c1ccccc1O` here?
The cytotoxicity was 46.4%.

With `COc1cc(CC(=O)Oc2ccc3c(c2)OCO3)cc(OC)c1OC` as the molecule, how does the cytotoxicity read?
The cytotoxicity was 27.3%.

For `C/C(Cl)=C\CNC(C)c1ccccc1` (stereo not drawn), which cytotoxicity is on record?
Its cytotoxicity is -6.7%.

For `NC(=O)C1CCCN(Cc2ccc(Cl)cc2)C1` (stereo not drawn), which cytotoxicity is on record?
Its cytotoxicity is -10.3%.

Which cytotoxicity does the source give for `CC(C)C1CC(c2csc(N)n2)CCO1` (stereo not drawn) here?
Its cytotoxicity is 7.1%.

With `Cc1cccc(C2CC(c3ccccc3)Nc3ncnn32)c1` (stereo not drawn) as the molecule, how does the cytotoxicity read?
Its cytotoxicity is 0%.

Which cytotoxicity does the source give for `Cc1nc(NC(=O)c2ccco2)sc1C(=O)Nc1ccc(Br)cc1` here?
Its cytotoxicity is 84% (active).

Which cytotoxicity does the source give for `CCn1c(SCC(=O)Nc2ccccc2OC)nnc1-c1cnccn1` here?
Its cytotoxicity is -28%.

With `COc1ccccc1C1C=C(c2ccccc2)Nc2nnnn21` (stereo not drawn) as the molecule, how does the cytotoxicity read?
The cytotoxicity was 25.4%.

With `O=C(CN(C1CCCCC1)S(=O)(=O)c1ccc(Cl)cc1)NCc1cccnc1` as the molecule, how does the cytotoxicity read?
The cytotoxicity was -28.1%.

For `COc1cccc(-c2nnc(NC(C)=O)o2)c1`, which cytotoxicity is on record?
Its cytotoxicity is 9.5%.

With `Nc1c(S(=O)(=O)c2cccc(Cl)c2)c2nc3ccccc3nc2n1/N=C/c1ccc(O)c(O)c1` as the molecule, how does the cytotoxicity read?
The cytotoxicity was 126% (active).

Which cytotoxicity does the source give for `CCOc1cccc(C(=O)Nc2cccc(-c3nnc(-c4ccccc4)o3)c2)c1` here?
The cytotoxicity was -9.8%.

Which cytotoxicity does the source give for `O=C(Cc1cccs1)NCc1ccc2c(c1)OCO2` here?
The cytotoxicity was -5.9%.

With `COc1ccccc1N1CCN(C(=O)c2nn(-c3ccccc3OC)c(=O)c3ccccc23)CC1` as the molecule, how does the cytotoxicity read?
The cytotoxicity was 4.9%.

With `N#Cc1ccc(CSc2nnc(-c3ccccn3)n2-c2ccccc2)cc1` as the molecule, how does the cytotoxicity read?
Its cytotoxicity is 10.8%.

Which cytotoxicity does the source give for `O=C(O)C1C2C=CC3(CN(Cc4ccco4)C(=O)C13)O2` (stereo not drawn) here?
Its cytotoxicity is 1.9%.

Which cytotoxicity does the source give for `COc1ccc(/C=N/n2cc(-c3ccc(OC)cc3)nc2N)cc1` here?
The cytotoxicity was 3.7%.

For `COCCNC(=O)C(c1ccc(C)o1)N(C(=O)c1snc(C(N)=O)c1N)c1cccc(C)c1` (stereo not drawn), which cytotoxicity is on record?
Its cytotoxicity is -12.1%.

For `CCOc1ccc(N2CC(C(=O)Nc3ccc(F)cc3F)CC2=O)cc1` (stereo not drawn), which cytotoxicity is on record?
The cytotoxicity was -19.6%.

For `CC(=O)Oc1ccc(N2C(=O)CCC2=O)cc1`, which cytotoxicity is on record?
The cytotoxicity was -3.8%.

With `COc1cccc(-c2nc(N3CCCCC3C)c3ccccc3n2)c1O` (stereo not drawn) as the molecule, how does the cytotoxicity read?
The cytotoxicity was 63.1% (active).

For `CN(CC(=O)Nc1ccc(C#N)cc1)Cc1ccc(Cl)cc1`, which cytotoxicity is on record?
The cytotoxicity was 2.8%.

With `CCOc1ccccc1NC(=O)CN(c1ccc(C)cc1)S(=O)(=O)c1c(C)noc1C` as the molecule, how does the cytotoxicity read?
Its cytotoxicity is -7.2%.

For `COc1ccc(Cl)cc1NS(=O)(=O)c1ccc(S(=O)(=O)N2CCCC2)cc1`, which cytotoxicity is on record?
Its cytotoxicity is 19.4%.

With `CCCOc1c(OC)cccc1C1CC(=O)Nc2cc3c(cc21)OCCO3` (stereo not drawn) as the molecule, how does the cytotoxicity read?
Its cytotoxicity is 68.7% (active).
